An excerpt weighted towards active compounds, which were near 3.9% of everything screened.
Anthrax LF inh2: blocks Bacillus anthracis lethal factor protease; multiplex microsphere protease cleavage assay, LF; inhibition, % at 10 µM; 360,000 compounds, 0.12% hits; note: plate controls were buffer without enzyme for full effect and enzyme alone for no effect
Target sequence (P15917 whole entry, looked up): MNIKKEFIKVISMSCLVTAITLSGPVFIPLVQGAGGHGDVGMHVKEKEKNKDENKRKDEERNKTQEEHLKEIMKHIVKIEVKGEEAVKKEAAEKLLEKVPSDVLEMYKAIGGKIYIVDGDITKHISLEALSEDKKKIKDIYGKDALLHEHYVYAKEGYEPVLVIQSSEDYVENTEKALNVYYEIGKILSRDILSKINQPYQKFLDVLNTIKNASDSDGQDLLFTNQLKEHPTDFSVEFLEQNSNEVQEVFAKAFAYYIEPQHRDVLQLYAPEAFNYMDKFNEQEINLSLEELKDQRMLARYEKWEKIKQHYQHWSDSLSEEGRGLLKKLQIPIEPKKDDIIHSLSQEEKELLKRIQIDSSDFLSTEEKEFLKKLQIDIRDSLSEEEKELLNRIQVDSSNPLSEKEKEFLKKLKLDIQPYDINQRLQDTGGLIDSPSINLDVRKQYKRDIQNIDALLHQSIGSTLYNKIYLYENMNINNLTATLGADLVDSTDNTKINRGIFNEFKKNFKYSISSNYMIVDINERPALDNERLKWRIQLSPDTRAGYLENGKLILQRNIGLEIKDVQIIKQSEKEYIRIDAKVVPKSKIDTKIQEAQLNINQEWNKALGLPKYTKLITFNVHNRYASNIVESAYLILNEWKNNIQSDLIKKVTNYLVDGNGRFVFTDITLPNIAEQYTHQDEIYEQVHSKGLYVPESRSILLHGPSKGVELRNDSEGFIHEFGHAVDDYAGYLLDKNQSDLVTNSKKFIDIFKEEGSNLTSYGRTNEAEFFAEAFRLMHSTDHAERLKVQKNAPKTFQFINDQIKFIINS
BoNT-A LC inh2: blocks Botulinum neurotoxin A light chain protease. multiplex microsphere protease substrate cleavage, flow cytometry. inhibition, % at 10 µM. 360,000 compounds, 0.17% hits; note: plate controls were buffer without enzyme for full effect and enzyme alone for no effect
3CLpro inhibitor: SARS-CoV 3CLpro protease inhibition; P0C6X7; recombinant SARS-CoV 3CLpro, quenched FRET peptide cleavage; inhibition, % at 6 µM; 290,000 compounds, 0.14% hits; AID 1706; in the data active = inhibition above about 12%
BoNT F protease: blocks Botulinum neurotoxin F light chain protease. Multiplex microsphere protease cleavage assay, flow cytometry. inhibition, % at 10 µM. 360,000 compounds, 0.22% hits; in the data active = inhibition above about 35%, passing the limit was not always enough; inconclusive = no clear call, values can overlap the other calls; note: plate controls were buffer without enzyme for full effect and enzyme alone for no effect
DUSP3 inh: blocks human VHR1 dual specificity phosphatase; P51452; recombinant VHR phosphatase, pNPP absorbance; inhibition, % at 13.3 µM; 290,000 compounds, 0.52% hits; in the data active = inhibition above about 50%
Bead autofluor: flagged as autofluorescent in microsphere protease counterscreen; compound autofluorescence counterscreen, microsphere flow cytometry; hits give high values; fluorescence intensity (no concentration beside the values); 360,000 compounds, 3.1% hits; AID 624483; in the data active = fluorescence intensity above about 16000; inconclusive = no clear call, values can overlap the other calls
An asterisk follows results filed as active. Cut-off read from the data, not from the text of the source, unless noted: active = inhibition above about 30%; inconclusive = no clear call, values can overlap the other calls; inactive = below that.

Screening CCCOC(=O)CCCN1C(=O)/C(=C2\SC(=S)N(CCCC(=O)OCCC)C2=O)SC1=S returned Anthrax LF inh2 6, BoNT-A LC inh2 81*, 3CLpro inhibitor -1, BoNT F protease inconclusive, DUSP3 inh 2 and Bead autofluor 3940.
Screening Cn1c(N2CCCCC2)nc2c1c(=O)[nH]c(=O)n2C returned Anthrax LF inh2 -5, BoNT-A LC inh2 0, 3CLpro inhibitor 2, BoNT F protease -1, DUSP3 inh -2 and Bead autofluor 16214*.
For COc1ccc(N(CC(=O)N2CCc3ccccc32)S(=O)(=O)c2c(C)nn(C)c2C)cc1 the results were Anthrax LF inh2 -2, BoNT-A LC inh2 0, 3CLpro inhibitor -2, BoNT F protease -4, DUSP3 inh 23 and Bead autofluor 5998.
Screening Cc1ccc(S(=O)(=O)C2(C(=O)N3CCCCCC3)CC2)cc1 returned Anthrax LF inh2 -4, BoNT-A LC inh2 inconclusive, 3CLpro inhibitor -2, BoNT F protease -4, DUSP3 inh -11 and Bead autofluor 16721*.
`COc1ccc2nc(SCC(=O)NC3CCCCC3)[nH]c2c1` gave Anthrax LF inh2 -11, BoNT-A LC inh2 -1, 3CLpro inhibitor -4, BoNT F protease -19, DUSP3 inh 58* and Bead autofluor 3288.
For Cc1cc(C)n(C(=O)CSc2nc3ccccc3o2)n1 the results were Anthrax LF inh2 2, BoNT-A LC inh2 -3, 3CLpro inhibitor 1, BoNT F protease -5, DUSP3 inh -18 and Bead autofluor 20678*.
For Cc1cnc(C(=O)OCC(=O)NC23CC4CC(CC(C4)C2)C3)cn1 the results were Anthrax LF inh2 1, BoNT-A LC inh2 1, 3CLpro inhibitor 7, BoNT F protease 0, DUSP3 inh 2 and Bead autofluor 20090*.
`CSc1nc(NCc2ccco2)c2c3c(sc2n1)CN(C)CC3` gave 3CLpro inhibitor -1 and DUSP3 inh 16.
For O=C(Cc1ccc(Cl)c(Cl)c1)N/N=C/c1cccnc1 the results were Anthrax LF inh2 6, BoNT-A LC inh2 1, 3CLpro inhibitor -5, BoNT F protease 6, DUSP3 inh 57* and Bead autofluor 5673.
`CSc1nc2n(n1)C(c1cc(Br)ccc1F)C(C(=O)N(C)C)=C(C)N2` (stereo not given) gave Anthrax LF inh2 -6, BoNT-A LC inh2 -2, 3CLpro inhibitor -1, BoNT F protease -4, DUSP3 inh 16 and Bead autofluor 20105*.
For COc1ccc(-c2nnc(SCC(=O)Nc3ccc(C)cc3)n2C)cc1 the results were Anthrax LF inh2 0, BoNT-A LC inh2 0, 3CLpro inhibitor 1, BoNT F protease -2, DUSP3 inh 2 and Bead autofluor 8101.
Screening O=C(NCc1ccc2c(c1)OCO2)c1ccc(COc2cc(Cl)ccc2Cl)o1 returned Anthrax LF inh2 1, BoNT-A LC inh2 10, 3CLpro inhibitor 7, BoNT F protease 18, DUSP3 inh 27 and Bead autofluor 18111*.
Screening CC12CN3CC(C)(CN(C1)C3c1ccc(Br)cc1)C2 (stereo not given) returned Anthrax LF inh2 0, BoNT-A LC inh2 1, 3CLpro inhibitor -3, BoNT F protease 2, DUSP3 inh -14 and Bead autofluor 22475*.
`O=C(Nc1ccc(N2CCOCC2)cc1)c1csc(COCCO)n1` gave Anthrax LF inh2 -4, BoNT-A LC inh2 0, BoNT F protease 6 and Bead autofluor 3636.
`Cc1csc(NC(=O)CSc2nnc(CCNC(=O)c3ccc(Cl)c(Cl)c3)n2C)n1` gave Anthrax LF inh2 3, BoNT-A LC inh2 0, 3CLpro inhibitor -1, BoNT F protease 0, DUSP3 inh 25 and Bead autofluor 9778.
COC(=O)c1ccc(CSc2ncn[nH]2)o1 was read as Anthrax LF inh2 2, BoNT-A LC inh2 inconclusive, 3CLpro inhibitor 2, BoNT F protease -3, DUSP3 inh 16 and Bead autofluor 20355*.
`COc1cc(CNn2nnnc2N)cc(Br)c1OCc1c(Cl)cccc1Cl` gave Anthrax LF inh2 -1, BoNT-A LC inh2 inconclusive, 3CLpro inhibitor -1, BoNT F protease -6, DUSP3 inh -7 and Bead autofluor 23392*.
For CC(C(=O)NC1CCCC1)N(C(=O)Cn1nnc(-c2ccc(F)cc2)n1)c1ccccc1F (stereo not given) the results were Anthrax LF inh2 -3, BoNT-A LC inh2 1, 3CLpro inhibitor 8, BoNT F protease 5, DUSP3 inh -20 and Bead autofluor 4115.
For Cc1ccc2nc(C(F)OC(F)(F)F)[nH]c2c1 (stereo not given) the results were Anthrax LF inh2 -2, BoNT-A LC inh2 -3, 3CLpro inhibitor 0, BoNT F protease -7, DUSP3 inh -7 and Bead autofluor 17272*.
`O=C(O)c1ccc(CSc2nnc(Cc3ccccc3)o2)cc1` gave Anthrax LF inh2 -5, BoNT-A LC inh2 -3, 3CLpro inhibitor 7, BoNT F protease -2, DUSP3 inh 6 and Bead autofluor 16912*.
Screening O=C(CSCc1cc(=O)n2ccsc2n1)Nc1ccc(F)cc1 returned Anthrax LF inh2 1, BoNT-A LC inh2 0, 3CLpro inhibitor -2, BoNT F protease 7, DUSP3 inh 14 and Bead autofluor 4948.
Screening COC(=O)[C@@H](Cc1c[nH]c2ccccc12)NC(=O)c1ccc2c(c1)OCO2 returned Anthrax LF inh2 19, BoNT-A LC inh2 -2, 3CLpro inhibitor -4, BoNT F protease inconclusive, DUSP3 inh 53* and Bead autofluor 4034.
Screening CN(C)c1ccc(NC(=O)COC(=O)CCC(=O)c2ccc(F)cc2)cc1 returned Anthrax LF inh2 -3, BoNT-A LC inh2 -1, 3CLpro inhibitor -3, BoNT F protease -6, DUSP3 inh 48 and Bead autofluor 21300*.
For CCCc1nc2c3ccccc3ccn2c1Cc1cccc(F)c1 the results were Anthrax LF inh2 6, BoNT-A LC inh2 1, BoNT F protease 0 and Bead autofluor 6281.
`CN(C(=O)CSc1nc(N)cc(=O)[nH]1)C1CCCCC1` gave Anthrax LF inh2 1, BoNT-A LC inh2 -1, BoNT F protease 3 and Bead autofluor 4153.
O=C(COC(=O)c1ccc[nH]c1=O)NCC12CC3CC(CC(C3)C1)C2 was read as Anthrax LF inh2 -7, BoNT-A LC inh2 -1, BoNT F protease -17 and Bead autofluor 3358.
`CC(=O)NC1(C(F)(F)F)NC(=O)N(CC(C)C)C1=O` (stereo not given) gave Anthrax LF inh2 1, BoNT-A LC inh2 0, 3CLpro inhibitor 0, BoNT F protease 7, DUSP3 inh 17 and Bead autofluor 4383.
For COC(=O)c1ccc2c(=O)n(NC(C)=O)c(=S)[nH]c2c1 the results were Anthrax LF inh2 -3, BoNT-A LC inh2 -2, 3CLpro inhibitor 3, BoNT F protease -5, DUSP3 inh -15 and Bead autofluor 23622*.
CC1(C)NC(=O)N(CC(=O)N2CCN(c3cccc(Cl)c3)CC2)C1=O was read as Anthrax LF inh2 -2, BoNT-A LC inh2 0, BoNT F protease 0 and Bead autofluor 9108.

Source: PubChem (several laboratories)
